Reference: PubChem BioAssay (EPA / NIEHS)
Several values for one entry are separate records, joined by “and”; a condition that tells them apart may be missing. Equal values may be shown once. Records with an inconclusive call do not appear. The source holds several records for some structures; these can differ, active in one and inactive in another. Activity calls are given as the source filed them. How the source made its calls, unless noted: active means hit-call score of the fitted dose curve at least 0.9, where 1 is the maximum; inconclusive means response in the unintended direction; inactive means score below 0.9.

Tests used:
[1] = target: Cellular tumor antigen p53 (Homo sapiens) (UniProt P04637); assay: TOX21_p53_BLA_p5_ratio: Tox21 HCT-116 p53 Agonism Beta-lactamase Assay, Ratio, Phase 5 (AID 2283599)
In short: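 HCT-116 cells carrying a p53-inducible beta-lactamase reporter were seeded at 4000 cells/well and dosed after 5 h with compound in DMSO (217-fold dilution). After 16 h at 37C, CCF4-AM substrate was added for 2 h, and the 460/530 nm emission ratio was scored as gain-of-signal versus DMSO.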

[2] = TOX21_p53_BLA_p5_viability: Viability Assessment in the Tox21 HCT-116 p53 Agonism Beta-lactamase Assay, Phase 5 (AID 2283600)
In short: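 Counter-readout for cytotoxicity: ATP-dependent luminescence from CellTiter-Glo, read in the beta-lactamase wells after 30 min at RT, following a 16 h compound exposure at 37C.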

[3] = target: Cellular tumor antigen p53 (Homo sapiens) (UniProt P04637); assay: TOX21_p53_BLA_p4_ratio: Tox21 HCT-116 p53 Agonism Beta-lactamase Assay, Ratio, Phase 4 (AID 2283601)
In short: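 HCT116 cells carrying an inducible beta-lactamase reporter were plated at 4000 cells/well, rested 5 h, then exposed to compounds in DMSO (217-fold dilution) for 16 h at 37C. CCF4-AM substrate was loaded 2 h at room temperature; 460/530 nm emission ratio scored gain-of-signal versus DMSO.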

[4] = Tanguay_ZF_120hpf_MORT_legacy: (Legacy) Oregon State University Tanguay Lab 120 Hour Post-fertilization zebrafish Assay for Mortality (AID 2283633);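 on AC50: fitted as increase in binary mortality versus DMSO negative control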
In short: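 Mortality endpoint from a multiplexed whole-embryo zebrafish screen. Dechorionated wild-type embryos received compound at 6 hpf and remained under static exposure at 28C until 120 hpf, with death noted as a present/absent call.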

[5] = Tanguay_ZF_120hpf_YSE_legacy: (Legacy) Oregon State University Tanguay Lab 120 Hour Post-fertilization zebrafish Assay for Yolk Sac Edema (AID 2283634);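 on AC50: actives raise the incidence of yolk sac edema above the DMSO baseline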
In short: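 Readout: presence or absence of yolk sac edema at 120 hpf, fitted upward against DMSO controls. Exposure ran statically from 6 hpf in dechorionated embryos kept at 28C.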

[6] = Tanguay_ZF_120hpf_AXIS_legacy: (Legacy) Oregon State University Tanguay Lab 120 Hour Post-fertilization zebrafish Assay for Body Axis Malformation (AID 2283635);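 on AC50: potency for an increased fraction of larvae scored with body axis malformation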
In short: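 Static 6–120 hpf chemical exposure of dechorionated wild-type 5D zebrafish, one per well at 28C; morphology endpoint scored binary at 120 hpf relative to DMSO control.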

[7] = Tanguay_ZF_120hpf_EYE_legacy: (Legacy) Oregon State University Tanguay Lab 120 Hour Post-fertilization zebrafish Assay for Eye Malformation (AID 2283636);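 further: binary presence or absence of eye malformation scored by brightfield in 120 hpf larvae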
In short: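 Dechorionated wild-type Tropical 5D zebrafish embryos were exposed statically from 6 hpf, one per well, to 120 hpf at 28C in sealed, foil-covered plates with 0.64% DMSO. Eye malformation was scored present/absent by brightfield microscopy against DMSO controls.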

[8] = Tanguay_ZF_120hpf_SNOU_legacy: (Legacy) Oregon State University Tanguay Lab 120 Hour Post-fertilization zebrafish Assay for Snout Malformation (AID 2283637)
In short: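 Tropical 5D wild-type zebrafish embryos, dechorionated with pronase at 4 hpf, were exposed singly from 6 hpf to 120 hpf statically at 28C in 0.64% DMSO. Snout malformation was scored present/absent by brightfield microscopy, fitted against DMSO.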

[9] = Tanguay_ZF_120hpf_JAW_legacy: (Legacy) Oregon State University Tanguay Lab 120 Hour Post-fertilization zebrafish Assay for Jaw Malformation (AID 2283638);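 on AC50: active means more embryos with jaw malformation than DMSO controls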
In short: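 Static waterborne exposure of dechorionated wild-type (Tropical 5D) zebrafish from 6 to 120 hpf at 28C, 0.64% DMSO vehicle; 5uM trimethyltin chloride served as positive control. Jaw morphology recorded as binary at 120 hpf.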

[10] = Tanguay_ZF_120hpf_OTIC_legacy: (Legacy) Oregon State University Tanguay Lab 120 Hour Post-fertilization zebrafish Assay for Otic Vesicle Malformation (AID 2283639)
In short: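 Otic vesicle malformation is read as a yes/no morphology call at 120 hpf. Exposure is static at 28C with 0.64% (vol/vol) DMSO; embryos that die are excluded from non-mortality endpoints.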

[11] = Tanguay_ZF_120hpf_BRAI_legacy: (Legacy) Oregon State University Tanguay Lab 120 Hour Post-fertilization zebrafish Assay for Brain Malformation (AID 2283641)
In short: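 Brain malformation in Tropical 5D zebrafish was recorded as a binary endpoint after static compound exposure from early development to 120 hpf at 28C. Activity was analysed against DMSO as negative control.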

[12] = Tanguay_ZF_120hpf_SOMI_legacy: (Legacy) Oregon State University Tanguay Lab 120 Hour Post-fertilization zebrafish Assay for Somite Malformation (AID 2283647)
In short: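 5D WT zebrafish; chorion removed 4 hpf; 1 embryo/well from 6 hpf; static exposure to 120 hpf, 28C, 0.64% DMSO final. Endpoint: somite malformation, binary, brightfield. Mortality excluded.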

[13] = Tanguay_ZF_120hpf_PFIN_legacy: (Legacy) Oregon State University Tanguay Lab 120 Hour Post-fertilization zebrafish Assay for Pectoral Fin Malformation (AID 2283648);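 further: each larva judged yes or no for fin defect by brightfield with dead larvae skipped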
In short: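 Tropical 5D wild-type embryos, dechorionated with pronase at 4 hpf, were placed singly in wells at 6 hpf and statically exposed until 120 hpf at 28C, sealed and dark, with 0.64% (vol/vol) final DMSO; pectoral fin malformation scored present/absent.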

[14] = Tanguay_ZF_120hpf_CFIN_legacy: (Legacy) Oregon State University Tanguay Lab 120 Hour Post-fertilization zebrafish Assay for Caudal Fin Malformation (AID 2283649)
In short: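 Embryos were collected from Tropical 5D wild-type adults and dechorionated at 4 hpf. At 6 hpf each was exposed, one per well, at 0.64% DMSO and 28C. At 120 hpf fin morphology was scored; dead embryos were excluded.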

[15] = Tanguay_ZF_120hpf_PIG_legacy: (Legacy) Oregon State University Tanguay Lab 120 Hour Post-fertilization zebrafish Assay for Pigmentation Malformation (AID 2283650)
In short: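 Tropical 5D wild-type zebrafish embryos, dechorionated with pronase at 4 hpf, were exposed singly from 6 hpf to 120 hpf statically at 28C in sealed, dark plates with 0.64% DMSO; pigmentation scored present/absent by brightfield microscopy, fitted against DMSO.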

[16] = Tanguay_ZF_120hpf_CIRC_legacy: (Legacy) Oregon State University Tanguay Lab 120 Hour Post-fertilization zebrafish Assay for Circulatory Malformation (AID 2283651)
In short: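 Using wild-type Tropical 5D zebrafish, we exposed dechorionated embryos from 6 to 120 hpf in embryo medium with 0.64% DMSO. Circulatory defects were scored as present or absent; 5uM trimethyltin chloride served as positive control.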

[17] = Tanguay_ZF_120hpf_SWIM_legacy: (Legacy) Oregon State University Tanguay Lab 120 Hour Post-fertilization zebrafish Assay for Swim Bladder Malformation (AID 2283654);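 further: swim bladder malformation in each larva scored yes or no under brightfield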
In short: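 Dechorionated Tropical 5D wild-type embryos, placed singly from 6 hpf, were statically exposed at 28C to 120 hpf with 0.64% DMSO final; swim bladder malformation was scored present/absent by brightfield microscopy, gain of signal relative to DMSO controls.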

[18] = read-out: solute carrier (SLC22A6), SLC22A6 (gene 9356); assay: LTEA_HepaRG_SLC22A6: Life Technologies and Expression Analysis (LTEA) Assay for solute carrier (SLC22A6) using HepaRG (AID 2283653; active means hit-call score of the fitted dose curve at least 0.9, where 1 is the maximum; inactive means score below 0.9); conditions: mRNA level, 48 h; actives raise or lower the signal
In short: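 This endpoint tracks SLC22A6 mRNA induction or suppression in human HepaRG cultures after 48 h dosing, concentrations reaching 100 uM. Values derive from bidirectional fitting against DMSO controls.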

[19] = Tanguay_ZF_120hpf_PE_legacy: (Legacy) Oregon State University Tanguay Lab 120 Hour Post-fertilization zebrafish Assay for Pericardial Edema (AID 2283640)
In short: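 Read-out is the presence or absence of pericardial edema at 120 hpf under brightfield, with gain of signal fitted against DMSO controls. Larvae (5D wild-type) were statically exposed at 28C with 0.64% final DMSO.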

Sequence of Cellular tumor antigen p53 (Homo sapiens) (P04637 whole entry, looked up): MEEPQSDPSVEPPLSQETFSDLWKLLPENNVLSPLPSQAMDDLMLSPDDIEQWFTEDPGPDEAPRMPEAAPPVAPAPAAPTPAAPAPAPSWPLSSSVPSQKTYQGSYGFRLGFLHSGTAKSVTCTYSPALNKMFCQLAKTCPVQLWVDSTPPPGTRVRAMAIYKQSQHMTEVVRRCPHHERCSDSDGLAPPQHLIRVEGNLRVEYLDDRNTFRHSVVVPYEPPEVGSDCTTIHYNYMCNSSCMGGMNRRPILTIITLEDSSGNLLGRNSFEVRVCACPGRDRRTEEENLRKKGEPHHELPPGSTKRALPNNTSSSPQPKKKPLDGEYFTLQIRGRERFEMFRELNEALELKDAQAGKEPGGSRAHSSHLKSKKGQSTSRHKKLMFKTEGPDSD

O=C(O)C1(C(=O)Nc2ccc(Cl)cc2Cl)CC1
outcome [1]: inactive
outcome [2]: inactive
AC50 [3]: 46.1 µM (active)
outcome [4]: inactive
AC50 [5]: 32.3 µM (active)
AC50 [6]: 10 µM (active)
outcome [7]: inactive
outcome [8]: inactive
outcome [9]: inactive
outcome [10]: inactive
outcome [11]: inactive
outcome [12]: inactive
outcome [13]: inactive
outcome [14]: inactive
outcome [15]: inactive
outcome [16]: inactive
outcome [17]: inactive

CCCCCCC(C)OC(=O)COc1nc(F)c(Cl)c(N)c1Cl (configuration not stated)
outcome [1]: inactive
outcome [2]: inactive
AC50 [3]: 87.2 µM (active)
outcome [4]: inactive
outcome [5]: inactive
outcome [6]: inactive
outcome [7]: inactive
outcome [10]: inactive
outcome [11]: inactive
outcome [12]: inactive
outcome [16]: inactive
outcome [18]: inactive
outcome [17]: inactive

N[C@@H](Cc1cc(I)c(Oc2ccc(O)c(I)c2)c(I)c1)C(=O)O
AC50 [1]: 36.8 µM (active)
outcome [1]: inactive
outcome [2]: inactive
AC50 [3]: 34.8 µM (active)
outcome [3]: inactive
AC50 [4]: 0.233 µM (active)
outcome [5]: inactive
AC50 [6]: 0.000818 µM (active)
AC50 [7]: 2.51 nM (active)
AC50 [8]: 1.11 nM (active)
AC50 [9]: 1.71 nM (active)
outcome [12]: inactive
outcome [13]: inactive
outcome [14]: inactive
AC50 [15]: 0.51 nM (active)
outcome [16]: inactive

CCOC(=O)C(C)Oc1ccc(Oc2nc3ccc(Cl)cc3o2)cc1 (configuration not stated)
outcome [1]: inactive
outcome [2]: inactive
outcome [4]: inactive
outcome [5]: inactive
outcome [6]: inactive
outcome [7]: inactive
outcome [8]: inactive
outcome [9]: inactive
outcome [10]: inactive
outcome [11]: inactive
outcome [12]: inactive
outcome [15]: inactive
outcome [16]: inactive
outcome [17]: inactive

CCOC(=O)NCCOc1ccc(Oc2ccccc2)cc1
outcome [1]: inactive
outcome [2]: inactive
outcome [3]: inactive
outcome [4]: inactive
outcome [5]: inactive
outcome [6]: inactive
outcome [7]: inactive
outcome [8]: inactive
outcome [9]: inactive
outcome [10]: inactive
outcome [19]: inactive
outcome [11]: inactive
outcome [14]: inactive
outcome [15]: inactive
outcome [16]: inactive
outcome [17]: inactive

CC(=O)S[C@@H]1CC2=CC(=O)CC[C@]2(C)[C@H]2CC[C@@]3(C)[C@@H](CC[C@@]34CCC(=O)O4)[C@H]12
outcome [1]: inactive
outcome [2]: inactive
outcome [3]: inactive
outcome [4]: inactive
outcome [5]: inactive
outcome [6]: inactive
outcome [7]: inactive
outcome [8]: inactive
outcome [9]: inactive
outcome [10]: inactive
outcome [14]: inactive
outcome [15]: inactive
outcome [16]: inactive
outcome [17]: inactive

CN(C)C(=O)Nc1ccc(Cl)c(Cl)c1
outcome [1]: inactive
outcome [2]: inactive
outcome [3]: inactive
outcome [4]: inactive
outcome [5]: inactive
outcome [6]: inactive
outcome [8]: inactive
outcome [10]: inactive
outcome [11]: inactive
outcome [12]: inactive
outcome [14]: inactive
outcome [15]: inactive
outcome [16]: inactive
outcome [18]: inactive
outcome [17]: inactive

Oc1ccc(C(c2ccc(O)cc2)C(Cl)(Cl)Cl)cc1
AC50 [1]: 80.8 µM (active) and 85.1 µM (active)
AC50 [2]: 66.7 µM (active)
outcome [2]: inactive
AC50 [3]: 64.5 µM (active) and 82.7 µM (active)
outcome [4]: inactive
outcome [5]: inactive
AC50 [6]: 63.4 µM (active)
outcome [7]: inactive
AC50 [8]: 138000 nM (active)
AC50 [9]: 117000 nM (active)
outcome [11]: inactive
AC50 [12]: 86.3 µM (active)
outcome [14]: inactive
AC50 [15]: 202000 nM (active)
AC50 [16]: 202 µM (active)
AC50 [17]: 202 µM (active)

CCCCC(CC)CN1C(=O)C2C3C=CC(C3)C2C1=O (configuration not stated)
outcome [1]: inactive
outcome [2]: inactive
outcome [3]: inactive
outcome [4]: inactive
outcome [5]: inactive
outcome [6]: inactive
outcome [7]: inactive
outcome [8]: inactive
outcome [9]: inactive
outcome [10]: inactive
outcome [11]: inactive
outcome [12]: inactive
outcome [13]: inactive
outcome [14]: inactive
outcome [15]: inactive
outcome [17]: inactive

CC(C)(c1ccc(O)cc1)c1ccc(O)cc1
outcome [1]: inactive
outcome [2]: inactive
AC50 [3]: 75.9 µM (active)
outcome [3]: inactive
AC50 [4]: 16.4 µM (active)
outcome [4]: inactive
AC50 [5]: 41.7 µM (active) and 25.2 µM (active) and 38.1 µM (active)
AC50 [6]: 36.5 µM (active) and 64.9 µM (active) and 25.3 µM (active)
AC50 [7]: 40 µM (active) and 40.1 µM (active)
outcome [7]: inactive
AC50 [8]: 46.9 µM (active) and 47.9 µM (active) and 37.4 µM (active)
AC50 [9]: 41.7 µM (active) and 36.1 µM (active)
outcome [9]: inactive
AC50 [10]: 40.5 µM (active) and 37.7 µM (active)
outcome [10]: inactive
AC50 [11]: 41.6 µM (active) and 39.4 µM (active)
outcome [11]: inactive
AC50 [12]: 44.3 µM (active) and 36.4 µM (active)
outcome [12]: inactive
AC50 [14]: 35.2 µM (active)
outcome [14]: inactive
AC50 [15]: 42 µM (active) and 36.8 µM (active)
AC50 [16]: 36.7 µM (active)
outcome [16]: inactive
AC50 [17]: 37.5 µM (active)
outcome [17]: inactive

CC(C)CCCCCCc1ccc(O)cc1
AC50 [1]: 39.9 µM (active)
outcome [1]: inactive
AC50 [2]: 37.2 µM (active)
outcome [2]: inactive
AC50 [3]: 46.2 µM (active) and 41.7 µM (active)
outcome [3]: inactive
outcome [4]: inactive
outcome [5]: inactive
outcome [6]: inactive
outcome [7]: inactive
outcome [8]: inactive
outcome [9]: inactive
outcome [10]: inactive
outcome [11]: inactive
outcome [12]: inactive
outcome [14]: inactive
outcome [15]: inactive
outcome [16]: inactive
outcome [17]: inactive
